Shown are actives, neighbours in structure and some others; about 12% of the full set was active somewhere.
G9a inh-1 = G9a (human) methyltransferase inhibition. G9a H3K9 monomethylation, AlphaScreen, 2 h. AID 504332. Potency, µM (highest dose often 102 µM), actives largely listed as inhibitors. actives 8.8% (n = 350,000); further: nearly all actives have a fitted effect of over 75% in size
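G9a (20 nM) was preincubated 15 min with compound, then reacted 2 h at room temperature with 500 nM biotin-H3K9 peptide and 20 µM SAM. Monomethyl-H3K9 detected by AlphaScreen using anti-H3K9me1 antibody.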
HP1b binding inh = blocks HP1-beta chromodomain binding to methylated histone tails. P83916. AlphaScreen HP1-beta / biotin-H3K9me3 peptide binding. Potency, µM (titrated, usually from 114 µM), usual class: inhibitors. actives 0.56% (n = 390,000). AID 540317; further: nearly all actives have a fitted effect of over 70% in size
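Compound inhibition of the preformed complex between 50 nM HP1-beta and 50 nM biotinylated H3K9me3 peptide was read by AlphaScreen. Buffer was PBS pH 7.4 with 0.01% Tween-20. Incubations ran 30 min at room temperature, with 10 ug/mL donor/acceptor beads.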
BAZ2B block = inhibitors of human BAZ2B bromodomain | AlphaScreen BAZ2B-H3K14Ac peptide displacement | Potency, µM (titrated, usually from 114 µM), actives largely listed as inhibitors | actives 4.4% (n = 360,000); further: nearly all actives have a fitted effect of over 60% in size
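Multi-concentration screen (max 110 uM) measuring displacement of acetylated histone H3 peptide from BAZ2B by AlphaScreen, using 50 nM protein, 50 nM peptide and 10 ug/mL streptavidin donor plus Ni-chelate acceptor beads.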
JMJD2A Tudor inh = JMJD2A Tudor domain (human) inhibition; O75164; AlphaScreen JMJD2A-Tudor / H3K4me3 peptide binding; Potency, µM (doses to about 114 µM), actives largely listed as inhibitors; actives 4.4% (n = 390,000); further: nearly all actives have a fitted effect of over 50% in size
Sfp inh = Sfp phosphopantetheinyl transferase inhibition; Q9F4F7; actives 3.5% (n = 310,000); Potency, µM, usual class: inhibitors; Biochemical Sfp PPTase activity, qHTS; AID 1490;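 further: the enzyme is Sfp with the accession as filed and its product quenches rhodamine fluorescence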
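Fluorescence-quenching assay: 15 nM Sfp-PPTase preincubated 15 min at room temperature with compound, then 5 uM rhodamine-CoA and 12.5 uM BHQ-2-labelled YbbR peptide added. Fluorescence (ex 525/em 598 nm) read at start and after 30 min; difference gives rate.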
L3MBTL1 inh-1 = blocks human L3MBTL1. Q9Y468. AlphaScreen L3MBTL1–H3K9me1 peptide binding. actives 0.66% (n = 230,000). Potency, µM (doses to about 57.1 µM), hits mostly inhibitors; further: nearly all actives have a fitted effect of over 60% in size
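Read-out is AlphaScreen signal from streptavidin donor and nickel chelate acceptor beads (10 ug/mL final each) bridging L3MBTL1 (50 nM) and biotinylated K9-monomethylated H3(1-15) peptide (75 nM), after 30 min compound exposure at room temperature.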
L3MBTL1 inh-2 = validation of human L3MBTL1 methyl-lysine binding inhibitors. actives 91% (n = 500). L3MBTL1 methyl-lysine binding inhibition, biochemical qHTS. AID 540279. shares compounds with L3MBTL1 inh-1. Potency, µM, most hits filed as inhibitors; further: nearly all actives have a fitted effect of over 70% in size
L3MBTL1 ctr = interferes with AlphaScreen signal in L3MBTL1 counterscreen; shares compounds with L3MBTL1 inh-1; 500 tested, under 10 active; Potency, µM (top dose mostly 57.1 µM), most hits filed as inhibitors; AlphaScreen counterscreen, signal inhibition; AID 602224
ME-1 growth = reduces ME-1 leukemia cell proliferation; shares compounds with BAZ2B block; ME-1 cell proliferation, ATP luminescence, 48 h; Potency, µM (titrated, usually from 56.1 µM), actives largely listed as inhibitors; actives 20% (n = 140)
G9a inh-2 = inhibits human G9a histone lysine methyltransferase, hit confirmation; shares compounds with JMJD2A Tudor inh; G9a H3K9 monomethylation, AlphaScreen, 2 h; Potency, µM, most hits filed as inhibitors; actives 89% (n = 370); AID 588344; further: nearly all actives have a fitted effect of over 65% in size
A number is an active result; – = inactive; ? = inconclusive; · = no result given; [ ] = remark or other dose. The call rests on the fitted dose curve; in most records, active means well fitted curve in the direction sought with a large enough effect; inconclusive means small, poorly fitted or top-dose-only effect, or another doubt; inactive means no such curve, though single readings can be large; an effect the other way counts as inactive or inconclusive.

SMILES	G9a inh-1	HP1b binding inh	BAZ2B block	JMJD2A Tudor inh	Sfp inh	L3MBTL1 inh-1	L3MBTL1 inh-2	L3MBTL1 ctr	others
CCc1nnc(SCc2nc(-c3ccccc3F)oc2C)c2cc3sccc3n12	–	–	–	–	·	·	·	·
O=C(CCCOC(=O)c1ccc(O)cc1O)c1ccc(Br)cc1	?	–	–	–	·	–	·	·
Cc1ccc(-c2nsc(SCC(=O)NCC3CCCO3)n2)cc1 (stereo not drawn)	–	–	·	–	–	·	·	·
CCCC(=O)c1cc(O)c(O)cc1O	·	·	·	·	·	·	·	·	ME-1 growth=–
CCCCC(=O)Nc1cc(C)c(O)c(-c2nc3ncccc3o2)c1	–	–	–	–	·	·	·	·
O=C(N/C(=C/c1cn(-c2ccccc2)nc1-c1ccccc1)C(=O)N1CCOCC1)c1ccc(Cl)cc1Cl	–	–	–	–	–	–	·	·
O=c1cc(-c2ccccc2Cl)oc2c([N+](=O)[O-])ccc(O)c12	–	·	·	·	–	·	·	·
CCOC(=O)CNS(=O)(=O)c1cc(-c2nn(C)c(=O)c3ccccc23)ccc1C	?	–	56.2µM	?	–	28.2µM	?	?
CCN1CCN(S(=O)(=O)c2c(C)[nH]c(C)c2C(=O)N2CCCCC2)CC1	–	–	–	–	–	·	·	·
O=C(NCc1ccco1)c1cc2ccc(O)cc2oc1=O	–	–	56.2µM	–	28.2µM	20µM	9.47	–
COc1cc2c(cc1OC)C(C)N(S(=O)(=O)c1cn(C)c(C)n1)CC2 (stereo not drawn)	·	–	–	–	–	–	·	·
Cc1ccc(N=C2NC(=O)S/C2=C\c2ccco2)cc1	?	–	63µM	18µM	35µM	25µM	12	–
O=C(Cn1c(=O)n(Cc2ccco2)c(=O)c2c3c(sc21)CCCCC3)c1ccccc1	–	–	–	?	56µM	35µM	3.8	–
O=C(O)CNc1ccccc1C(=O)O	·	–	?	56µM	–	22µM	3	–
Cc1ccc(-c2ccc(CCC(=O)O)n2CC(=O)O)cc1	–[12.7 µM]	–	?	?	71µM	22µM	5.3	–
CC(=O)NN1C(=O)/C(=C\c2ccc(C)cc2)SC1=S	–	–	–	–	–	–	·	·
CCNC(=O)COC(=O)c1cc(-c2ccco2)nc2ccccc12	40µM	?	50µM	56µM	16µM	25µM	4.2	–
Cc1ccc(-c2nn3c(C)nnc3s2)cc1NC(=O)c1ccc(-c2cccc(Cl)c2)o1	?	–	–	?	22.4µM	22.4µM	7.52	–	G9a inh-2=?
CC(Cc1c[nH]c2ccccc12)C(=O)O (stereo not drawn)	10µM	?	44.7µM	25.1µM	–	2µM	2.99	–	ME-1 growth=–
Nc1nc(-c2ccccn2)nc(N)c1Cc1c(F)cccc1Cl	–	–	8.9µM	79µM	?	3.5µM	11	–
CC(C)C1Nc2ccc(C(=O)O)cc2C2C=CCC21 (stereo not drawn)	10µM	?	79.4µM	31.6µM	28.2µM	4.47µM	2.99	–
O=C(Nc1cccc(S(=O)(=O)NC2=NCCCCC2)c1)c1cc(-c2ccco2)nc2ccccc12	?	?	?	–	5.01µM	35.5µM	2.99	–
C#CCOCCOCCOCCNc1nc(N2CCN(C(=O)[C@H]([C@@H](C)CC)n3cc(CCC(=O)O)nn3)CC2)nc(N2CCN(C(=O)[C@H](CCCCN)n3cc(CC(C)O)nn3)CC2)n1 (stereo partly drawn)	·	–	·	?	·	·	·	·
Cc1cc(NC(=O)CCS(=O)(=O)c2ccc3c(c2)NC(=O)C(C)S3)ccc1Br (stereo not drawn)	–	–	–	–	–	·	·	·

Compound activity: PubChem, National Center for Advancing Translational Sciences (NCATS)
